This is an account of results in PubChem BioAssay (NCATS).

SMILES strings stand for the structures. Several values for one entry are separate records, joined by “and”; a condition that tells them apart may be missing. Identical values can stand only once. Inconclusive results are not listed. Activity calls are given as the source filed them. Unless noted, the call rests on the fitted dose curve; in most records, active means well fitted curve in the direction sought with a large enough effect; inconclusive means small, poorly fitted or top-dose-only effect, or another doubt; inactive means no such curve, though single readings can be large; an effect the other way counts as inactive or inconclusive.

Assay [1] can be described thus: qHTS assay for small molecule agonists of the antioxidant response element (ARE) signaling pathway (AID 651741; active means well fitted activation curve with a large enough effect in the signal ratio; the % refers to the signal ratio; further: potency means the concentration at half of the fitted maximal effect; on activation: % of control where 0% means no effect). Particulars: HepG2 ARE-bla reporter, beta-lactamase FRET ratio, 16 h; series mostly up to 96 µM. The method, boiled down: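 Seeding 2,000 ARE-bla HepG2 cells per well preceded a 5 h incubation at 37 C/5% CO2 and a 16 h compound exposure at 37 C. Beta-lactamase reporter activity was then quantified by fluorescence after 2 h with LiveBLAzer B/G FRET substrate.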
A general note: Quantitative high-throughput screening tests each substance at several concentrations.

Assay [2] in a line: qHTS Assay for Identification of Small Molecule Antagonists for NFkB Signaling Pathway. (AID 624479; calls by dose curve; further: potency means the concentration at half of the fitted maximal effect). The note with it: NFkB pathway reporter cell assay, antagonist mode; series mostly up to 38.3 µM.
Assay [3] is described as follows: Cell Proliferation Assay against the TMD8 Cell Line (Caspase readout at 8 hrs) (AID 651713). Further: potency means the concentration at half of the fitted maximal effect. Particulars: TMD8 lymphoma cells, caspase activation luminescence; series mostly up to 46.1 µM. The method, boiled down:
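Percent activity derived from Caspase-Glo signal, DMSO set to 0% and bortezomib (9.2 uM final) to 100%. TMD8 cells were exposed to compound for 8 h in RPMI with 5% FBS.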

Assay [4] is described as follows: qHTS assay for small molecule activators of the p53 signaling pathway (AID 651743; active means well fitted activation curve with a large enough effect in the signal ratio, not every such curve was filed as active; the % refers to the signal ratio; further: potency means the concentration at half of the fitted maximal effect; on activation: % of control where 0% means no effect). The note with it: HCT-116 p53RE-bla, beta-lactamase FRET ratio, 16 h; activation: stronger effect = higher value. The method, boiled down:
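Screen for p53 pathway agonists uses stably transfected p53RE-bla HCT-116 cells, 4,000 per well, treated 16 h at 37 C with compounds in DMSO.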

Assay [5] is described as follows: qHTS assay for small molecule activators of the nuclear factor-kappa B (NF-kB) signaling pathway (AID 651749; active means well fitted activation curve with a large enough effect in the signal ratio; the % refers to the signal ratio; further: % of control where 0% means no effect). The note with it: NF-kB-bla ME-180 cells, beta-lactamase FRET ratio, 16 h; stronger effect = higher value. The essentials:
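Stably transfected ME-180 line; NF-kB response element upstream of beta-lactamase. Treatment: compound or DMSO, 16 hr. Detection: fluorescent FRET substrate.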

Assay [6] can be described thus: qHTS assay for environmental chemicals that activate the Aryl hydrocarbon Receptor (AhR) signaling pathway (AID 651777). Further: nearly all actives have a fitted effect of over 15% in size. Further: potency means the concentration at half of the fitted maximal effect. On activation: % of control where 0% means no effect. The note with it: 1A2-DRE human hepatoma cells, luciferase, 24 h; activation: stronger effect = higher value. The method, boiled down:
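Human hepatoma 1A2-DRE cells, stably carrying a dioxin response element and CYP1A2 promoter driving luciferase, were exposed to compounds for 24 hr at 37 C and 5% CO2. Luciferase signal was then read after 30 min One-Glo at room temperature.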

Assay [7] in a line: qHTS Assay for Identification of Small Molecule Agonists for NFkB Signaling Pathway. (AID 624478).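 Further: compounds tested together with TNF alpha at its EC50 of 10 pM; 0% is about no effect.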 The note with it: NFkB pathway reporter cell assay, agonist mode, cells co-stimulated with 10 pM TNF alpha; series mostly up to 46.1 µM. The essentials:
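Cells carrying an NFkB response element-driven beta-lactamase gene are co-treated with compound and 10 pM TNF alpha for 5 h, and reporter activity is then read as 460 and 530 nm fluorescence.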

Assay [8] in a line: Cell Proliferation Assay against the HBL1 Cell Line (AID 651646).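 Further: cells exposed to compound for 48 h before reading.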 Particulars: HBL1 DLBCL cells; at 46.1 µM (top of the series) unless noted. The essentials:
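Luminescent ATP read-out (CellTiter-Glo) after 48 h compound exposure of HBL1 cells at 37 °C; percent activity was scaled between DMSO as 100% and 9.2 uM bortezomib (final) as 0%.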

Assay [9] is described as follows: Cell Proliferation Assay against the TMD8 Cell Line (Caspase readout at 16 hrs) (AID 651712). Further: potency means the concentration at half of the fitted maximal effect. The note with it: TMD8 lymphoma cells, caspase activation luminescence; series mostly up to 46.1 µM. The essentials: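 Apoptotic response of TMD8 cells was judged from caspase 3/7 activation following a 16 hour compound incubation at 37 °C. Luminescent signal was converted to percent activity, with DMSO set as 0% and 9.2 uM final bortezomib as 100%.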

The nature of assay [10]: qHTS assay for small molecule disruptors of the mitochondrial membrane potential - 1 hr assay (AID 651754; calls by dose curve; further: nearly all actives have a fitted effect of over 35% in size; further: potency means the concentration at half of the fitted maximal effect). Particulars: series mostly up to 92.2 µM. The method, boiled down: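 Steps: seed HepG2 cells and let attach overnight; pin-transfer compound or vehicle; incubate 1 hr at 37C; add Mito-MPS dye for 30 min; read two-channel fluorescence for monomer and aggregate forms.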

The nature of assay [11]: qHTS assay for small molecule disruptors of the mitochondrial membrane potential - 5 hr assay (AID 651755; calls by dose curve; further: nearly all actives have a fitted effect of over 40% in size; further: potency means the concentration at half of the fitted maximal effect). Particulars: JC-1-type ratio dye; series mostly up to 92.2 µM. The essentials: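 HepG2, 2,000 cells/well, overnight attach; cpd or DMSO 5 hr, 37C/5% CO2; Mito-MPS 30 min 37C; fluor 490/535 + 540/590 nm.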
Assay [12] has as its target Tumor necrosis factor (Homo sapiens) (UniProt P01375). Briefly: qHTS assay to identify small molecules that stimulate Tumor Necrosis Factor-alpha (TNF-alpha) secretion (AID 651757; active means well fitted curve in the direction sought with a large enough effect in the signal ratio; the % refers to the signal ratio; further: 0% is about no effect). Particulars: Human cells, HTRF 665/615 ratio; series mostly up to 92.2 µM. The essentials: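 Secreted TNF-alpha from compound-treated THP-1 cells (17 hrs, 37 C) was quantified with a homogeneous time-resolved fluorescence antibody assay.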

Assay [13] is described as follows: qHTS assay to identify small molecules that stimulate interleukin-8 (IL-8) secretion (AID 651758; active means well fitted activation curve with a large enough effect in the signal ratio; the % refers to the signal ratio; further: 0% is about no effect). Particulars: HTRF ratio (665/615); series mostly up to 92.2 µM. The method, boiled down: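 Secreted IL-8 measured by TR-FRET sandwich (cryptate and XL665 antibodies) from THP-1 cells exposed to compound overnight (16 hrs, 37 C).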
Assay [14] can be described thus: Cytotoxicity counterscreen for NFkB agonists and antagonists (AID 624476).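 Further: cells exposed to compound for 48 hours; on the % scale 0 is the no-effect control and ±100 the full control effect.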 Particulars: NFkB reporter cell line viability counterscreen; series mostly up to 46.1 µM. Background: A counterscreen serves to expose hits that act by an unwanted route or on another target.

Tumor necrosis factor (Homo sapiens), sequence (P01375 whole entry, looked up): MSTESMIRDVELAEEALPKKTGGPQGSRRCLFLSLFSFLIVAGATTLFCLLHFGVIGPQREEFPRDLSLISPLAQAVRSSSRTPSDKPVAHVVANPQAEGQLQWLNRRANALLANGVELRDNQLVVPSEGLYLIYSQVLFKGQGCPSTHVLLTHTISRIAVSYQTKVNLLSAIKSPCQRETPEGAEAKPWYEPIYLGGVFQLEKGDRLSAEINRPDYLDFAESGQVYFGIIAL

As for `[Cl][In]([Cl])[Cl]`, in assay [1], the Potency was 29.8 µM (active).
Consider `CCOc1ccc(Nc2nc(-c3c(C)nc4ccccn34)cs2)cc1`, for which the Potency in assay [2] is 0.335 µM (active).
For `c1cc(-c2cnn3cc(-c4ccc(OCCN5CCCCC5)cc4)cnc23)ccn1`, the Potency is 9.43 µM (active) in assay [2] and 23.5 µM (active) in [3].
Turning to `O=C(Nc1cc(C(F)(F)F)cc(C(F)(F)F)c1)c1cc(Cl)ccc1O`, in assay [2], the Potency is 14.9 µM (active).
Take `O=[N+]([O-])/N=C1\NCCN1Cc1ccc(Cl)nc1`: the Potency result in assay [1] was “inactive”.
Regarding `CCCCCC[C@H]1C(=O)O[C@H](C)[C@H](NC(=O)c2cccc(NC=O)c2O)C(=O)O[C@@H](C)[C@@H]1OC(=O)CC(C)C`, the Potency in [1] is 4.33 µM (active); in assay [4] it was 0.02 µM (active). The activation in [5] is 2.55% (inactive); in assay [6], -1.12% (inactive).
`C=CCON=C(C[C@H]1O[C@@H]2O[C@]3(C)CC[C@@H]4[C@H](C)CC[C@@H]([C@H]1C)[C@@]24OO3)[C@H]1O[C@@H]2O[C@]3(C)CC[C@H]4[C@H](C)CC[C@@H]([C@@H]1C)[C@@]24OO3`: the compound was classed as inactive in assay [7]. Moreover, the Potency in assay [2] was 16.8 µM (active); in assay [9] it was 0.0833 µM (active). Besides, the viability, percent of control in assay [8] turned out to be 30.4%. Also, the Potency result in assay [3] was “inactive”.
Turning to `COc1ccc(C(c2ccc(OC)cc2)C(Cl)(Cl)Cl)cc1`, the Potency is 33.5 µM (active) and 61.1 µM (active) in assay [1]; 23.7 µM (active) and 37.6 µM (active) in assay [10]; 37.6 µM (active) in assay [11]. Further, the activation is 2.38% (inactive) and 0.818% (inactive) in [4]; 1.06% (inactive) and 0.442% (inactive) and 3.56% (inactive) in assay [5]; 1.39% (inactive) and 11.4% (inactive) and 6.25% (inactive) in [6]. Moreover, the result in [12] and in assay [13] was inactive.
As for `O=C(Oc1ccc([N+](=O)[O-])cc1)N1CCC(C(O)(c2ccc3c(c2)OCO3)c2ccc3c(c2)OCO3)CC1`, the Potency result in assay [14], in assay [2] and in assay [3] was “inactive” each time. Also, the call in [7] was inactive. Also, in [8], the viability, percent of control stood at 72%.
On to `Nc1ccc(N=Nc2ccccc2)cc1`, for which, in assay [1], the Potency is 27.3 µM (active). Besides, in assay [4], the activation is -2.42% (inactive).
For `C1=CCOCc2cc(ccc2OCCN2CCCC2)Nc2nccc(n2)-c2cccc(c2)OCC1`, in assay [2], the Potency was 0.943 µM (active).
Regarding `Cc1nc2cnc3ccc(C#Cc4cccnc4)cc3c2n1-c1ccc(C(C)(C)C#N)cc1`, the Potency in [2] is 18.8 µM (active).
On the same count and under the same terms, for `COCCn1c2c([n+](Cc3cnccn3)c1C)C(=O)c1ccccc1C2=O` the value was 0.0047 µM (active).
Regarding `Nc1ccc([N+](=O)[O-])cc1`, the activation is 0.0042% (inactive) in assay [4] and -0.186% (inactive) in [5]. Moreover, the result in assay [12] and in [13] was inactive.
For `Nc1ccccc1N`, in [6], the Potency was 39.8 µM (active).
Turning to `CC(C)(O)C(=O)Nc1ccc([N+](=O)[O-])c(C(F)(F)F)c1`, the Potency in assay [1] is 66.8 µM (active); in assay [10], 29.8 µM (active); in [11] it was 26.6 µM (active). Also, the figures for the activation in assay [4] and in assay [6] were 4.44% (inactive) and -1.15% (inactive), respectively.
On to `C1CCC(NC2CCCCC2)CC1`, for which, in assay [1], the Potency result was “inactive”. Moreover, the activation was -5.71% (inactive) and -0.896% (inactive) and -1.09% (inactive) in assay [4]; -1.28% (inactive) and -0.443% (inactive) and 0.0289% (inactive) in assay [6]. The outcome in assay [12] and in assay [13] was inactive.
As for `c1cc2ccc3cccc4ccc(c1)c2c34`, the activation was 4.51% (inactive) and 2.05% (inactive) in [4]; -0.548% (inactive) and 0.897% (inactive) in assay [5]; -0.0456% (inactive) and 4.28% (inactive) in assay [6]. In addition, the result in assay [12] and in [13] was inactive.
Consider `CO/C=C(/C(=O)OC)c1ccccc1Oc1cc(Oc2ccccc2C#N)ncn1`, for which the Potency in assay [1] is 13.7 µM (active). Moreover, the activation in assay [4] was 25% (inactive); in [6] it was 1.61% (inactive).
For the compound `ClC1=C(Cl)[C@]2(Cl)[C@@H]3[C@@H]4C[C@@H]([C@H]5O[C@@H]45)[C@@H]3[C@@]1(Cl)C2(Cl)Cl`, the Potency in assay [1] was 54.5 µM (active). For the same compound, the values for the activation in [4], in [5] and in assay [6] were -1.42% (inactive), 5.88% (inactive) and -1.01% (inactive), respectively.
For `CCCCCCCCc1ccc(O)cc1`, the activation is 0.0262% (inactive) and -2.23% (inactive) in [4]; 1.65% (inactive) and 1.55% (inactive) in assay [6]. For the same compound, in assay [12], the result was inactive.
`O=[N+]([O-])c1c2ccccc2cc2ccccc12`: the figures for the Potency in assay [1], in assay [10] and in assay [11] were 53.1 µM (active), 11.9 µM (active) and 29.8 µM (active), respectively. Further, the activation is 4.5% (inactive) in [4] and 10% (inactive) in assay [6]. In addition, in assay [12], the result was inactive.
In the case of `Nc1ccc(Cl)cc1`, the activation in [4] is -2.94% (inactive); in assay [6], 0.816% (inactive). The Potency entry in [10] and in [11] was “inactive” throughout. For the same compound, the result in [12] was inactive.
Consider `CC(C)Oc1cccc(NC(=O)c2ccccc2C(F)(F)F)c1`, for which the activation in assay [4] is -2.47% (inactive); in assay [5], 1.81% (inactive); in [6], 11.8% (inactive).
For the compound `O=S(=O)(c1ccc(Cl)cc1)c1ccc(Cl)cc1`, the Potency in assay [1] was 66.8 µM (active). Further, the activation in assay [4] was -0.565% (inactive) and -3.02% (inactive) and 0.243% (inactive); in [6], -0.947% (inactive) and -1.11% (inactive) and 1.55% (inactive). Also, the result in [12] and in [13] was inactive.
